According to PubChem BioAssay AID2314 (National Center for Advancing Translational Sciences (NCATS), 2010):
The whole screen tested about 300,000 compounds, of which about 37,000 (12%) were called active. The sample holds actives, similar compounds and a random draw of the others, so the mix is not that of the screen. Cut-off read from the data, not from the text of the source: active = max response mostly above about 13% (no sharp cut-off); inactive = mostly below about 14%.

Test: Cycloheximide Counterscreen for Small Molecule Inhibitors of Shiga Toxin; note: read at 38.3 µM for the half of the compounds with a filed dose; 0% is about no effect
Settings: cell reporter, cycloheximide protein synthesis inhibition counterscreen; stronger effect = higher value

| SMILES | max response |
| --- | --- |
| O=C(NCc1ccco1)C(c1ccncc1)N(C(=O)Cn1nnc2ccccc21)c1ccccc1 (stereo unspecified) | -1.7% (inactive) |
| Cc1ccc(C(=O)N/C(=C/c2cccnc2)C(=O)O)cc1 | -0.563% (inactive) |
| COc1ccc(/C=C2/C(=O)OCc3cc(OC)c(OC)cc32)c(OC)c1 | -1.45% (inactive) |
| Cn1c(CN2CCOCC2)nc2cc(NC(=O)c3ccc(Cl)cc3)ccc21 | 32.5% (active) |
| O=[N+]([O-])c1cc([N+](=O)[O-])c2cccnc2c1O | 5.27% (inactive) |
| CC(CC(=O)O)C(=O)c1ccc(Cl)c([N+](=O)[O-])c1 (stereo unspecified) | -0.656% (inactive) |
| CCC(C)c1ccccc1NC(=O)CN(C)CC(=O)Nc1ccccc1SC (stereo unspecified) | -13.3% (inactive) |
| CCOc1ccccc1CNS(=O)(=O)c1cc(-c2cc(C)no2)ccc1C | 5.17% (inactive) |
| Cc1csc(NC(=O)NC2(C(F)(F)F)Oc3ccccc3O2)n1 | 1.16% (inactive) |
| CCC(C(=O)OCC(=O)Nc1c(Cl)cc(Cl)cc1Cl)c1ccccc1 (stereo unspecified) | 1.18% (inactive) |
| COc1ccc(/C=N/NC(=O)c2ccc(Cl)cc2)cc1COC(C)=O | 1.21% (inactive) |
| O=C(CN1CCCCCC1)Nc1ccc(Cl)cc1F | 8.65% (inactive) |
| Cc1ccnc(N2CCCC(C(=O)NC3CC3)C2)n1 (stereo unspecified) | -3.55% (inactive) |
| Nc1c(Cl)cc(-c2csc(N3CCCC3c3nc4cc(Cl)c(Cl)cc4n3CCOCCO)n2)cc1Cl (stereo unspecified) | 2.13% (inactive) |
| Cc1nnc(Sc2nc3c(c(=O)[nH]c(=O)n3C)n2Cc2ccccc2)s1 | -5.79% (inactive) |
| O=c1oc(-c2ccco2)nc2sc3c(c12)CCCCC3 | 15% (active) |
| COC(=O)c1cc(S(=O)(=O)N2CCC(C(N)=O)CC2)oc1C | -3.53% (inactive) |
| O=C(/C=C/c1ccc(Cl)cc1)Nc1ccc(Br)cn1 | 14.3% (inactive) |
| O=[N+]([O-])c1ccc(O)c(/C=N/Nc2ccccc2[N+](=O)[O-])c1 | 15.6% (active) |
| CC1CC(C)CN(CCCNC(=O)c2csc3c2CCCCC3)C1 (stereo unspecified) | 13.5% (inactive) |
| C=Cn1cc[n+](CC(=O)c2ccc(OC)c(OC)c2)c1 | -1.55% (inactive) |
| Nc1cc(N)nc(SCc2ccc(Cl)cc2)n1 | 15.3% (inactive) |
| CCC(C)(C)NC(=O)CN(Cc1cccs1)C(=O)CNS(=O)(=O)c1ccc(F)cc1 | 1.08% (inactive) |
| O=C(CSc1ccccc1)Nc1ccc(C(=O)Nc2cccc(O)c2)cc1 | 32.4% (active) |
| COc1ccc(NC(=O)CC2C(=O)NC3CCCCC3N2C(=O)c2ccc(F)cc2)cc1 (stereo unspecified) | -1.58% (inactive) |
| CCC1C/C(=C/c2cccs2)C(=O)/C(=C/c2cccs2)C1 (stereo unspecified) | -1.72% (inactive) |
